Tests used:
[1] = target: Tyrosine-protein kinase Fyn (Homo sapiens) (UniProt P06241); settings: at 1 µM
[2] = target: Tyrosine-protein kinase HCK (Homo sapiens) (UniProt P08631); settings: at 0.1 µM
[3] = target: Tyrosine-protein kinase HCK (Homo sapiens) (UniProt P08631); settings: at 1 µM
[4] = target: Insulin-like growth factor 1 receptor (Homo sapiens) (UniProt P08069); settings: at 0.1 µM
[5] = target: Insulin-like growth factor 1 receptor (Homo sapiens) (UniProt P08069); settings: at 1 µM
[6] = target: Insulin receptor (Homo sapiens) (UniProt P06213); settings: at 0.1 µM
[7] = target: Insulin receptor (Homo sapiens) (UniProt P06213); settings: at 1 µM
[8] = target: Insulin receptor-related protein (Homo sapiens) (UniProt P14616); settings: at 0.1 µM
Chain of Insulin receptor-related protein (Homo sapiens) (P14616 27-742 limits assumed): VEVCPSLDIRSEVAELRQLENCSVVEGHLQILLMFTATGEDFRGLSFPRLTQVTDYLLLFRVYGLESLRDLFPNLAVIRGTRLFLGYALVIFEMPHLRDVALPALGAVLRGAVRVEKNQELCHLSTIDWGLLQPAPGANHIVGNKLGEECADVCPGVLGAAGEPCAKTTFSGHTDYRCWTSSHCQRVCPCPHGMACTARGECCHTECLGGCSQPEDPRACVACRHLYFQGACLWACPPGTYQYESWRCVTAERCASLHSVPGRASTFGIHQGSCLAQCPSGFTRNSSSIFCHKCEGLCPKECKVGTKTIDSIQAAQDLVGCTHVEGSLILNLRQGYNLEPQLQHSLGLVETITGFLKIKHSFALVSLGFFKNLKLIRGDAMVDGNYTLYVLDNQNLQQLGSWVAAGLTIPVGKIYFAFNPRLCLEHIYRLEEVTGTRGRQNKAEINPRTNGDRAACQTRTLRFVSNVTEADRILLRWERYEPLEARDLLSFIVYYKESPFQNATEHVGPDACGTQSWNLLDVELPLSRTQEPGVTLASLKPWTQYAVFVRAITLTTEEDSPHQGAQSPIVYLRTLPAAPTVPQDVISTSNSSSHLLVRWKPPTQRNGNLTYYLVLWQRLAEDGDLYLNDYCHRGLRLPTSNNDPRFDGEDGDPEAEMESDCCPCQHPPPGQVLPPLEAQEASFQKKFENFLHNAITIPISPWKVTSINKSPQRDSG
Chain of Insulin receptor-related protein (Homo sapiens) (P14616 747-1297 limits assumed): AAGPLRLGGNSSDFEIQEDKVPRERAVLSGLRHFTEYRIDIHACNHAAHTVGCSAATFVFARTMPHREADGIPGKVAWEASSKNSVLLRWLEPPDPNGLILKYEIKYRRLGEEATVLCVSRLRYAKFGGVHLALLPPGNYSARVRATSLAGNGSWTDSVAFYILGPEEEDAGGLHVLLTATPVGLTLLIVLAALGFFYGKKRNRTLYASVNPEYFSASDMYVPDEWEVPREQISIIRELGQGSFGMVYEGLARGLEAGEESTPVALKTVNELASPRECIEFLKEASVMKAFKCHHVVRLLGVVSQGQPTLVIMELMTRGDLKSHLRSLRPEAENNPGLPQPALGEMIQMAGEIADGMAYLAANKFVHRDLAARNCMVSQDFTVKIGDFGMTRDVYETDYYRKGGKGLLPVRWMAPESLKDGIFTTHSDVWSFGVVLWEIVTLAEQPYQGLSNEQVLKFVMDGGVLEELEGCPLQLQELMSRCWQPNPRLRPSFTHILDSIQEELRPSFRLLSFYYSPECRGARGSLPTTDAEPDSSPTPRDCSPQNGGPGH

[9] = target: Insulin receptor-related protein (Homo sapiens) (UniProt P14616); settings: at 1 µM
[10] = target: T1, Tyrosine-protein kinase ITK/TSK (Homo sapiens) (UniProt Q08881); settings: at 0.1 µM
T1 sequence (whole entry): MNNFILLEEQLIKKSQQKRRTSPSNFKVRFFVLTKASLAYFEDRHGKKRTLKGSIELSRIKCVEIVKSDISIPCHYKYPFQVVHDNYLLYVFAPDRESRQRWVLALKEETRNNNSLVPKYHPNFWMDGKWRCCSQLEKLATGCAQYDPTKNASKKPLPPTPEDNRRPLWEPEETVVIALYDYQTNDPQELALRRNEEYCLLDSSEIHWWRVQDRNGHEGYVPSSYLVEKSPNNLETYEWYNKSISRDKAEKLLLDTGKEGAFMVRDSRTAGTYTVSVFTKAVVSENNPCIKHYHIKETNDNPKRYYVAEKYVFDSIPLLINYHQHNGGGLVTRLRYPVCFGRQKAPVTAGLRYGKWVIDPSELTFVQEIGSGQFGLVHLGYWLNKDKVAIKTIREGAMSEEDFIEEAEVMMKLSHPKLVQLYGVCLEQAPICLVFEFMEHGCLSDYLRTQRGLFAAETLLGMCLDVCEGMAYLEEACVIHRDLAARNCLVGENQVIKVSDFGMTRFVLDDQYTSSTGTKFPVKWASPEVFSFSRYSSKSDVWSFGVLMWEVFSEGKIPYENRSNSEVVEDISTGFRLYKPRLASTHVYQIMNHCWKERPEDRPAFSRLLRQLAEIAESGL

[11] = target: T1, Tyrosine-protein kinase ITK/TSK (Homo sapiens); settings: at 1 µM
[12] = target: Tyrosine-protein kinase JAK1 (Homo sapiens) (UniProt P23458); settings: at 0.1 µM
Chain of Tyrosine-protein kinase JAK1 (Homo sapiens) (P23458 whole entry): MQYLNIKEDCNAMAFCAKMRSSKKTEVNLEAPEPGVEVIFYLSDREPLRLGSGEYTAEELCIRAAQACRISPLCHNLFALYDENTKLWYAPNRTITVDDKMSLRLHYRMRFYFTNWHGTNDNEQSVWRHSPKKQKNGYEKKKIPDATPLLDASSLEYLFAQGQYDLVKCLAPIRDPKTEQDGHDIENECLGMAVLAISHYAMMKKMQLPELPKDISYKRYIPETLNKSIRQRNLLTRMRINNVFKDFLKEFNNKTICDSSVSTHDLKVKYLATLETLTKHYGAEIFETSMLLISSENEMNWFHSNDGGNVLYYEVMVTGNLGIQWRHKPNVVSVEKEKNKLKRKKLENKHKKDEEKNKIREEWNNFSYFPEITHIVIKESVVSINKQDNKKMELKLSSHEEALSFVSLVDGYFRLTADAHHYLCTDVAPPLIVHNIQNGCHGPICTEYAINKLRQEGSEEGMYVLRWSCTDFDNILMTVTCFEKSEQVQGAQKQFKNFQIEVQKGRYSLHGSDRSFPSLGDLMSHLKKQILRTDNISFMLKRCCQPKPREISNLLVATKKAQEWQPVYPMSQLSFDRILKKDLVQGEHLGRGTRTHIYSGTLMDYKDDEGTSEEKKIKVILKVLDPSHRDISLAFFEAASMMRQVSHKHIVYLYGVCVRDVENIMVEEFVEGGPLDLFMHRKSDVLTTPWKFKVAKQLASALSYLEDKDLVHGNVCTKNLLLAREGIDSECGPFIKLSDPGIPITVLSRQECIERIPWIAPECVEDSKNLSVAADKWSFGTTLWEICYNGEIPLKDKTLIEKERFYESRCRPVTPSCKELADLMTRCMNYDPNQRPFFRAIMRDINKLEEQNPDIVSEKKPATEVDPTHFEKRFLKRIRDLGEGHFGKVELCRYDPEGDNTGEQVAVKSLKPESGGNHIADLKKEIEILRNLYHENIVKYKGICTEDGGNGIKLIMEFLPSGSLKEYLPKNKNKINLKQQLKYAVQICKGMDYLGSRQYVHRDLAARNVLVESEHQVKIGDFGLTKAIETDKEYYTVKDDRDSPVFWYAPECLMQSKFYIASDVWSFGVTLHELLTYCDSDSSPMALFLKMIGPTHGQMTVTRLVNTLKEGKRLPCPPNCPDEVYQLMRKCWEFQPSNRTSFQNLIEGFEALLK

[13] = target: Tyrosine-protein kinase JAK1 (Homo sapiens) (UniProt P23458); settings: at 1 µM
[14] = target: Tyrosine-protein kinase JAK2 (Homo sapiens) (UniProt O60674); settings: at 0.1 µM
[15] = target: Tyrosine-protein kinase JAK2 (Homo sapiens) (UniProt O60674); settings: at 1 µM
[16] = target: T2, Tyrosine-protein kinase JAK3 (Homo sapiens) (UniProt P52333); settings: at 0.1 µM
T2 sequence (whole entry): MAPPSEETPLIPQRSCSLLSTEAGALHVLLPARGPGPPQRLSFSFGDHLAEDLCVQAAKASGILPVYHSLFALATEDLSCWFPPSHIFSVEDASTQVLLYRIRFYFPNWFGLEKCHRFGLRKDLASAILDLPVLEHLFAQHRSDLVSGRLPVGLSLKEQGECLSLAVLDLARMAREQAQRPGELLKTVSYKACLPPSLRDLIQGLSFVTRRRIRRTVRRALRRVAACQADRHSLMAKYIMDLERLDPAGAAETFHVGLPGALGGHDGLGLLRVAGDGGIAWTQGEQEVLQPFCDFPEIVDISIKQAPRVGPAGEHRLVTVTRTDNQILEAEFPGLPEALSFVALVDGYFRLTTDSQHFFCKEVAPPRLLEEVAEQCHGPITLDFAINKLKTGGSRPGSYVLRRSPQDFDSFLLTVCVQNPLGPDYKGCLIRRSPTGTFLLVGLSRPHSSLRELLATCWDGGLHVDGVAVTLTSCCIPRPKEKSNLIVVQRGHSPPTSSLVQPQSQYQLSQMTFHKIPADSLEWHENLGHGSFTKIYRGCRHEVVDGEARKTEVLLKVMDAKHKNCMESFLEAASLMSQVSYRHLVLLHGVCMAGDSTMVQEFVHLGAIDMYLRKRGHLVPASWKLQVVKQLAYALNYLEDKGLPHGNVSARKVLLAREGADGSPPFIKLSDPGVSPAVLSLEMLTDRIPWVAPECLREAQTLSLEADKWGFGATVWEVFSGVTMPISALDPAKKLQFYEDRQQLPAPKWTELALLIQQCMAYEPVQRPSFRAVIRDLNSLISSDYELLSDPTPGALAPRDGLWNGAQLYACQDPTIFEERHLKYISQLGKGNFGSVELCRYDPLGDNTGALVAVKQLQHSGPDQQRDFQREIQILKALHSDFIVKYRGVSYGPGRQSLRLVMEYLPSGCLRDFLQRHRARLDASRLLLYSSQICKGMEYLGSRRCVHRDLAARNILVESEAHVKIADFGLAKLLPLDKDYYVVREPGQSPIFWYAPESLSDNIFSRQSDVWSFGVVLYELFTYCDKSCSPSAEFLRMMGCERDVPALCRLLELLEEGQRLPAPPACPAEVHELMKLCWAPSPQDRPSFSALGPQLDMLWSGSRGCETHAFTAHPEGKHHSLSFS

[17] = target: T2, Tyrosine-protein kinase JAK3 (Homo sapiens); settings: at 1 µM
[18] = target: Vascular endothelial growth factor receptor 2 (Homo sapiens) (UniProt P35968); settings: at 0.1 µM
[19] = target: Vascular endothelial growth factor receptor 2 (Homo sapiens) (UniProt P35968); settings: at 1 µM
[20] = target: Mast/stem cell growth factor receptor Kit (Homo sapiens) (UniProt P10721); settings: at 0.1 µM;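 also: values are mean inhibition of KIT, from the GSK PKIS dataset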

Chain of Insulin-like growth factor 1 receptor (Homo sapiens) (P08069 31-736 limits assumed): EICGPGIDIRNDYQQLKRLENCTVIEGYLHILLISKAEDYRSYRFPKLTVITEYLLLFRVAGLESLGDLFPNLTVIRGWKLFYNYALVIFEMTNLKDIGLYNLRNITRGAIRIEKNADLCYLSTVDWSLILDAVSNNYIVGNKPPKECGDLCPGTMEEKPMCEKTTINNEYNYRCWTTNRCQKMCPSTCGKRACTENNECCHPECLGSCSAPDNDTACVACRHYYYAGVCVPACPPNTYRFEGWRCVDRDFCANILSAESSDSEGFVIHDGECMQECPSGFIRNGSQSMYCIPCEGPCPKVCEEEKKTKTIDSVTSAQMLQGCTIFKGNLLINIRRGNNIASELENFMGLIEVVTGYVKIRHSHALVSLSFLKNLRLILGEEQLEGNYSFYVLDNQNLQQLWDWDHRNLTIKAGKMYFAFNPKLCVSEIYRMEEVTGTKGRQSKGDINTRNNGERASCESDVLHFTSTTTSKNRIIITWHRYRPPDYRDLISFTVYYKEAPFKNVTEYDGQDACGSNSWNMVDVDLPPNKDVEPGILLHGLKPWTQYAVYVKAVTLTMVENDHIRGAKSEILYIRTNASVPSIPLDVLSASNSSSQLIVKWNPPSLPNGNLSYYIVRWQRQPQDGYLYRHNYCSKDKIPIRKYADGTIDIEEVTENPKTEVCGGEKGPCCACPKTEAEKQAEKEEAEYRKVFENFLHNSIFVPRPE
Chain of Insulin-like growth factor 1 receptor (Homo sapiens) (P08069 741-1367 limits assumed): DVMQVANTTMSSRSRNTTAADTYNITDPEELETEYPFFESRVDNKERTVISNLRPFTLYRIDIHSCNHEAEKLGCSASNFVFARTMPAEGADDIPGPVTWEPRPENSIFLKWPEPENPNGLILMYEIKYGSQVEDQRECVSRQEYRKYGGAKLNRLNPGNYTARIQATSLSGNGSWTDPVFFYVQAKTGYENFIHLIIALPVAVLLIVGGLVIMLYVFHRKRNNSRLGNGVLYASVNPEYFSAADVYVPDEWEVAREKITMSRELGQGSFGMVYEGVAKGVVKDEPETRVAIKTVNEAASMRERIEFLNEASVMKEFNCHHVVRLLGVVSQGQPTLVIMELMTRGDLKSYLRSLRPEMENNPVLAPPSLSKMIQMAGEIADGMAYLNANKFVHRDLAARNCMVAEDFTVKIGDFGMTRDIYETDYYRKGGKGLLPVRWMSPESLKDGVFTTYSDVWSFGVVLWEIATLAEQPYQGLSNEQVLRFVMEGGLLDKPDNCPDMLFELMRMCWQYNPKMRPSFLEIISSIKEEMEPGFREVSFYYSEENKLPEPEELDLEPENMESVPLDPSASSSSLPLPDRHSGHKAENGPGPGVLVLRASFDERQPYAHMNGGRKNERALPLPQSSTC
Chain of Tyrosine-protein kinase Fyn (Homo sapiens) (P06241 2-537 limits assumed): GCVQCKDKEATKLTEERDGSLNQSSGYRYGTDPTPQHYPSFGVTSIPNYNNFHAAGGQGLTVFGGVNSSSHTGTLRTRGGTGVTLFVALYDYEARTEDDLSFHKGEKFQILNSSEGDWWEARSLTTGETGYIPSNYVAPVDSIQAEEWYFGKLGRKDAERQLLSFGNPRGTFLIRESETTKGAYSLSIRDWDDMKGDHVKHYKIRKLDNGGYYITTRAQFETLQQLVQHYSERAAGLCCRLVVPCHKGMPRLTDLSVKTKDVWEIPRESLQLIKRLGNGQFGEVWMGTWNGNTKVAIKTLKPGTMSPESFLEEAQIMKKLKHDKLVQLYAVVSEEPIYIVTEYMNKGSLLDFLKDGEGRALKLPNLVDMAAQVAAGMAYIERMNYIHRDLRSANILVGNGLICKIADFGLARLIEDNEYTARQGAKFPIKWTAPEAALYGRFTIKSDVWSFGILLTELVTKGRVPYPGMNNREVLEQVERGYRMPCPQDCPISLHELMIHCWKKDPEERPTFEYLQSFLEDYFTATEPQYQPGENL
Chain of Tyrosine-protein kinase HCK (Homo sapiens) (P08631 2-526 limits assumed): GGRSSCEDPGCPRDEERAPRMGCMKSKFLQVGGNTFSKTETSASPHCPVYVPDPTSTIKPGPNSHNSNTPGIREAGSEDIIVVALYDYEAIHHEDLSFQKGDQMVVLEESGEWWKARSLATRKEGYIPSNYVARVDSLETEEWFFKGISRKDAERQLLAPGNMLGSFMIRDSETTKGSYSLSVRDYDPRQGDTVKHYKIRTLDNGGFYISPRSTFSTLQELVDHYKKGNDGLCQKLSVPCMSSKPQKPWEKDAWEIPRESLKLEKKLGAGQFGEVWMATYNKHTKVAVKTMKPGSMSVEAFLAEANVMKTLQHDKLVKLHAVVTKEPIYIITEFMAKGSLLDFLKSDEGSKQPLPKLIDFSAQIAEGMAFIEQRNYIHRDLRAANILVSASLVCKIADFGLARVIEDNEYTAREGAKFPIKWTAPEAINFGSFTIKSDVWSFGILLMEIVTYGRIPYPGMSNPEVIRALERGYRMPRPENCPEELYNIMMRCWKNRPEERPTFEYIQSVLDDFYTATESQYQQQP

Structure (SMILES) | inhibition [1] [%] | inhibition [2] [%] | inhibition [3] [%] | inhibition [4] [%] | inhibition [5] [%] | inhibition [6] [%] | inhibition [7] [%] | inhibition [8] [%] | inhibition [9] [%] | inhibition [10] [%] | inhibition [11] [%] | inhibition [12] [%] | inhibition [13] [%] | inhibition [14] [%] | inhibition [15] [%] | inhibition [16] [%] | inhibition [17] [%] | inhibition [18] [%] | inhibition [19] [%] | inhibition [20] [%]
CC1=C(C(=O)Nc2ccc3[nH]ncc3c2)C(c2ccc(Cl)c(Cl)c2)CC(=O)N1 (stereo not given) | 2.37 | 6.21 | 7.31 | -0.16 | 1.11 | 1.45 | 1.96 | 0.58 | 1.03 | 1.18 | 0.67 | 5.41 | 36.6 | 1.94 | 23.5 | 0.78 | 18 | 3.14 | 5.12 | 3.22
Cn1cc(C=C2C(=O)Nc3cccnc32)c2ccccc21 | 15.4 | 6.56 | 42.1 | 1.72 | 8.98 | 3.49 | 20.1 | 0.41 | 1.8 | 2.56 | 15.7 | 1.61 | -6.11 | 0.37 | 2.77 | -0.5 | 4.53 | 14.7 | 54.8 | 11.3
Cc1ccc(NC(=O)c2ccnc(N3CCCC3)c2)cc1-c1ccc(C(=O)NCC2CC2)cc1 | -1.49 | 4.55 | 10.7 | -4.41 | -3.36 | 6.4 | 11.3 | 2.43 | 2.2 | -1.68 | -1.06 | 4.61 | 5.32 | 1.37 | 2.33 | -2.85 | 2.32 | 9.55 | 10.2 | 5.54
COc1ccc(-c2coc3ncnc(N)c23)cc1 | 2.02 | 5.63 | 8.51 | 1.64 | 2.38 | 5.22 | 6.33 | 1.82 | 1.27 | 1.41 | 1.48 | 0.98 | 2.67 | 1.71 | 2.08 | -1.56 | 2.35 | 6.15 | 9 | 5.17
COc1cc2ncn(-c3cc(O[C@H](C)c4ccccc4Cl)c(C(N)=O)s3)c2cc1OC | 8.81 | 11.7 | 51.8 | 2.5 | 3.13 | 2.07 | 4.73 | 1.49 | 2.98 | 2.64 | 8.66 | 8.61 | 21.9 | 1.66 | 6.6 | 0.32 | 25.9 | 36.4 | 72.5 | 7.11
CCn1c(-c2nonc2N)nc2cnc(Oc3cccc(NC(=O)c4ccc(OCCN5CCOCC5)cc4)c3)cc21 | 5.35 | 6.47 | 4.67 | -0.59 | 1.49 | 5.62 | 7.3 | 1.29 | 0.16 | 0.81 | 0.94 | 4.42 | 12.1 | 5.74 | 1.29 | 0.31 | -0.45 | 5.67 | 7.83 | 5.45
CCCN1CCC(Oc2cc(Nc3nc(Nc4cccc(F)c4C(N)=O)c4cc[nH]c4n3)c(OC)cc2Cl)CC1 | 3.01 | 4.1 | 7.31 | 57.2 | 91.8 | 64 | 88 | 4.74 | 37.6 | 0.65 | 1.18 | -1.95 | -2.49 | 0.96 | 1.42 | 0.62 | 1.56 | 9.18 | 18.5 | -0.76
CN1CCC(C(=O)Nc2n[nH]c3nnc(-c4ccccc4)cc23)CC1 | 3.89 | 3.42 | 7.61 | 3.98 | 4.17 | 7.76 | 4.86 | 1.63 | 2.13 | 1.35 | 2.38 | 4.13 | 17.6 | 1.08 | 1.05 | -1.09 | -0.3 | 2.34 | 10.6 | 4.36
COC(=O)Nc1nc2cc(Oc3cccc(NC(=O)Nc4cc(C(F)(F)F)ccc4F)c3)ccc2[nH]1 | 7.79 | 1.11 | 7.7 | -1.77 | -0.89 | 2.67 | 2.78 | -1.56 | -0.86 | 0.34 | 0.67 | 0.78 | 4.36 | -0.5 | -0.07 | 1.1 | 2.02 | 19.1 | 63.5 | 4.16
Fc1cccc(COc2ccc(Nc3ncnc4sc(-c5cccs5)cc34)cc2Cl)c1 | 5.19 | 1.68 | 3.8 | 0.38 | 0.6 | 4.85 | 3.43 | -1.46 | -0.83 | 0.84 | 1.32 | -0.79 | -0.37 | -0.63 | 0.58 | 1.46 | 1.31 | 4.41 | 7.67 | 9.52
COc1ccc2cc(-c3c(-c4ccncc4)nc(-c4ccc([S+](C)[O-])cc4)n3C)ccc2c1 (stereo not given) | 2.67 | 4.09 | 6.94 | 1.13 | 0.1 | -0.81 | 3.26 | 1.09 | 1.11 | 1.06 | 3.22 | 1.65 | -2.81 | 0.86 | 2.23 | -0.93 | 0.05 | 4.56 | 17.8 | 1.88
Cc1ccc(C(=O)NC2CCCCC2)cc1-c1ccc(C(=O)NCC2CC2)cc1 | 0.78 | 5.78 | 7.52 | 1.73 | 5.21 | 3.35 | 1.48 | 3.13 | 2.14 | 1.95 | 2.35 | 9.94 | 9.1 | 3.28 | 4.08 | 0.78 | 3.02 | 7.88 | 8.4 | 4.54
COc1cc(C=NNc2ncnc3c2cnn3-c2ccccc2)ccc1O | 47.5 | 8.92 | 41.6 | 1.72 | 3.81 | 3.42 | 2.58 | 3.25 | 2.41 | 1.47 | 4.53 | 2.76 | 3.21 | 1.26 | 8.82 | -0.33 | 4.39 | 12.4 | 49.6 | 15
CNC(=O)c1cncc(/C=C/c2c(Cl)cccc2Cl)c1 | 15.1 | 11.6 | 44.9 | -8.06 | -3 | 3.59 | 2.79 | 2.44 | 2.34 | -1.98 | -1.73 | 2.61 | 2.48 | 1.58 | 2.6 | -4.61 | -3.71 | 6.02 | 13.1 | 5.81
Nc1ncnc2occ(-c3ccc(NC(=O)Nc4cccc(C(F)(F)F)c4)cc3)c12 | 19.9 | 12 | 48.8 | 14.6 | 15.5 | 3.28 | 10.5 | 2.2 | 5.07 | 0.99 | 12.3 | 0.84 | 11.8 | 1.98 | 9.83 | -4.17 | -2.01 | 73.5 | 77.3 | 94.9
NC(=O)c1ccc(-c2nc(-c3ccccn3)c(-c3ccc4c(c3)OCO4)[nH]2)cc1 | 8.01 | 3.56 | 4.66 | 1.18 | 2.2 | 3.26 | 5.06 | 3.02 | -0.59 | 1.2 | 1.43 | 3.36 | 8.87 | 1.02 | 1.92 | -1.26 | 0.2 | 2.91 | 3.09 | 1.09

Reference: ChEMBL document CHEMBL1961873, “Compounds: GSK PKIS; Assays: Nanosyn kinase panel” (2012)
